The values below come from PubChem BioAssay.

Active and inactive are the calls of the source. Unless noted, no rule for the calls is given here.

In assay [1] the test system is XIP peptide (Xip251-270) binding. Description: small-molecule binders of XIP peptide, primary screen, biochemical, small-molecule microarray, fluorescence 635/667 nm, 0.1 µg/mL protein (AID 1182). Conditions: fluorescent protein binding, 635 nm, higher = more signal, called active from +8 up or from −8 down.
The test system of the next assay is XIP peptide (Xip251-270). Description: small-molecule binders of XIP peptide, primary screen, biochemical, small-molecule microarray, fluorescence 635/667 nm, 0.5 µg/mL protein (AID 1183). The following applies: small-molecule microarray binding, fluorescence 635 nm; higher = more signal.
The nature of assay [2]: Plasmodium falciparum growth inhibition, primary screen, strain 3D7, DAPI fluorescence, 100 nL (AID 1184).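 Also: parasites grown inside human red blood cells in medium with human serum.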 The following applies: P. falciparum 3D7 growth, 3 d, higher = more signal.
The target in assay [3] is Homeobox protein Hox-A13 (Mus musculus) (UniProt Q62424). Description: inhibitors of HoxA13-DNA binding, primary screen, biochemical, fluorescence polarization, labeled oligonucleotide (AID 1185). The following applies: 15 min, higher = more signal, called active from +8 up or from −8 down. For orientation: Fluorescence polarisation rises when a labelled molecule tumbles more slowly, as on binding a larger partner.

A short description of assay [4]: inhibitors of hydroxyurea-induced Chk1 phosphorylation, primary screen, imaging, HeLa, phospho-Chk1 antibody, percent positive cells (AID 1186). Conditions: hydroxyurea-induced phospho-Chk1 immunofluorescence imaging, higher = more signal.
Assay [5] is described as follows: inhibitors of hydroxyurea-induced Chk1 phosphorylation, primary screen, imaging, HeLa, phospho-Chk1 nuclear intensity (AID 1187). Conditions: hydroxyurea-induced phospho-Chk1 immunofluorescence imaging, higher = more signal.

Sequence of Homeobox protein Hox-A13 (Mus musculus) (Q62424 whole entry, looked up): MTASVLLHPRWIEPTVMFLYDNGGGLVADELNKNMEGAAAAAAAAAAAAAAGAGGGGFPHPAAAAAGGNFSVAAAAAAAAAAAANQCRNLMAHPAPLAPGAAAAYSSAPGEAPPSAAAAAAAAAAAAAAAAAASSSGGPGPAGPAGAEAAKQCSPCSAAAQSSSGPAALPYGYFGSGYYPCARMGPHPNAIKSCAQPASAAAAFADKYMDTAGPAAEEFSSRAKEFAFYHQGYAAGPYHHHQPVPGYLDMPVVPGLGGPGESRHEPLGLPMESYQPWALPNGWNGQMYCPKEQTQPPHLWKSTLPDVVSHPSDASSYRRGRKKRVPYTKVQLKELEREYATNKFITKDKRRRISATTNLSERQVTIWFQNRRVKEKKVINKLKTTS

On to `Cc1ccc(C(C)CC(O)C2C=CC3C(=O)N(C)C(=O)C3N2Nc2ccccc2)o1` (configuration not stated), for which the composite z-score was 0.476 (inactive) in assay [1] and 0.383 with XIP peptide (Xip251-270). Moreover, the z-score in assay [2] was 0.385; in assay [3] it was -4.68 (inactive); in assay [4] it was 0.163 (inactive); in assay [5] it was -0.0486 (inactive).
As to `C[C@@H]1ON(c2ccc(I)cc2)[C@H](c2cccc(NC(=O)OCC3c4ccccc4-c4ccccc43)c2)[C@H]1C(=O)N1C(=O)OC[C@H]1Cc1ccccc1`, the composite z-score is -0.283 (inactive) in assay [1] and 0.771 in the assay on XIP peptide (Xip251-270). Besides, the z-score in assay [2] is -1.27; in assay [3] it was 2.16 (inactive); in assay [4], 0.095 (inactive); in assay [5] it was 0.0287 (inactive).
In the case of `CCOC(=O)C[C@H]1[C@H](OC(=O)Cc2ccc3c(c2)OCO3)[C@@H](NC(=O)c2ccc3ccccc3n2)c2cc(OCCCO)ccc2N1C(=O)Cc1ccc(OC)cc1`, the composite z-score was 0.322 (inactive) in assay [1] and 0.401 in the assay on XIP peptide (Xip251-270). For the same compound, the z-score in assay [2] was -2.57; in assay [3] it was -1.86 (inactive); in assay [4] it was -0.192 (inactive); in assay [5], 0.225 (inactive).
On to `C=CCOC(=O)[C@@H]1[C@H]2C(=O)O[C@H](c3ccccc3)[C@H](c3ccccc3)N2[C@H](c2ccc(OCCOC(=O)[C@H]3C[C@H]4C(=O)N[C@@H](CCCCN(C)C)C(=O)N4[C@H]3c3ccc(O)cc3)cc2)[C@@]12C(=O)Nc1ccc(I)cc12`, for which the composite z-score in assay [1] is 0.94 (inactive); with XIP peptide (Xip251-270) it was 0.849. For the same compound, the z-score in assay [2] was -1.92; in assay [3] it was 5.3 (inactive); in assay [4], 0.289 (inactive); in assay [5], 0.419 (inactive).
On to `CC(C)C(=C=CC[C@H](O)c1ccccc1OCCO)C[C@H](O)c1cc(Cl)cc(Cl)c1O`, for which the values for the composite z-score (in assay [1]; with XIP peptide (Xip251-270)) were 0.35 (inactive) and 0.622, respectively. Moreover, the z-score in assay [2] was -1; in assay [3] it was -4.67 (inactive); in assay [4], 0.425 (inactive); in assay [5], 0.353 (inactive).
Take `COc1ccc(C(O)C2C=CC3C(=O)N(c4ccccc4)C(=O)C3N2Nc2ccc(C#N)cc2)cc1OCc1ccccc1` (configuration not stated): the composite z-score in assay [1] is 0.496 (inactive); in the assay with XIP peptide (Xip251-270), 0.556. Besides, the z-score was -0.474 in assay [2], 0.712 (inactive) in assay [3], -0.405 (inactive) in assay [4] and -0.669 (inactive) in assay [5].
As for `C=C(COC)/C(=C/C[C@@H](OC(C)=O)c1ccccc1OCCO)c1cnc2ccccc2c1`, the composite z-score in assay [1] was 0.534 (inactive); with XIP peptide (Xip251-270) it was 0.69. The z-score is -2.92 in assay [2], -5.76 (inactive) in assay [3], -0.5 (inactive) in assay [4] and -0.376 (inactive) in assay [5].
As for `COC(=O)[C@@]1(Cc2ccccc2)[C@H]2c3cc(C(=O)N(C)C)n(CCO)c3C[C@H]2CN1C(=O)c1ccccc1`, the results for the composite z-score (in assay [1]; with XIP peptide (Xip251-270)) were 1.42 (inactive) and 0.182, respectively. Moreover, the z-score in assay [2] was 1.1; in assay [3] it was -3.87 (inactive); in assay [4] it was 0.736 (inactive); in assay [5] it was 0.491 (inactive).
With `COC(=O)[C@@]1(Cc2ccc(OC)cc2)[C@H]2c3cc(C(=O)N(C)C)[nH]c3C[C@H]2CN1C(=O)c1ccccc1`, the results for the composite z-score (in assay [1]; in the assay with XIP peptide (Xip251-270)) were 0.0849 (inactive) and -0.197, respectively. The z-score in assay [2] was -0.0305; in assay [3], -2.93 (inactive); in assay [4] it was -0.041 (inactive); in assay [5], -0.309 (inactive).
Consider `CO[C@H]1O[C@H](CO)[C@@H](OC(=O)Nc2ccccc2)[C@H](OC(=O)Nc2ccccc2)[C@H]1OC(=O)Nc1ccccc1`, for which the composite z-score in assay [1] was 0.142 (inactive); in the assay on XIP peptide (Xip251-270), 0.69. Besides, the z-score in assay [2] was -2.51; in assay [3] it was -6.21 (inactive); in assay [4], -0.0874 (inactive); in assay [5] it was 0.511 (inactive).
As for `CC=CC(O)C1C=CC2C(=O)NC(=O)C2N1Nc1ccc(Cl)cc1Cl` (configuration not stated), the composite z-score was -0.223 (inactive) in assay [1] and -0.186 with XIP peptide (Xip251-270). Besides, the z-score was 0.179 in assay [2], -3.78 (inactive) in assay [3], 1.3 (inactive) in assay [4] and 1.22 (inactive) in assay [5].
Turning to `CO[C@H]1O[C@H](CO)[C@@H](OC(=O)Nc2ccccc2-c2ccccc2)[C@H](OC(=O)Nc2ccccc2)[C@H]1OC(=O)Nc1ccccc1`, the composite z-score in assay [1] was -0.249 (inactive); with XIP peptide (Xip251-270), 0.915. Further, the z-score in assay [2] was -2.14; in assay [3], -3.21 (inactive); in assay [4], -0.392 (inactive); in assay [5] it was -0.15 (inactive).
Consider `O=C1[C@H]2C=C(I)[C@H](C[C@@H]2OCCCCCCO)[C@@]12CO2`, for which the composite z-score is -0.0604 (inactive) in assay [1] and 0.77 in the assay on XIP peptide (Xip251-270). Further, the z-score in assay [2] is 1.09; in assay [3], -3.09 (inactive); in assay [4], -0.116 (inactive); in assay [5] it was -0.124 (inactive).
For `CCOC(=O)C1=C[C@@H](C(C)(C)C)N(S(=O)(=O)c2ccc(C)cc2)[C@H]1c1ccc(C#N)cc1`, the composite z-score was -0.331 (inactive) in assay [1] and 0.662 with XIP peptide (Xip251-270). Also, the z-score in assay [2] was -1.82; in assay [3], -0.543 (inactive); in assay [4], 0.892 (inactive); in assay [5] it was 1.21 (inactive).
Turning to `COCCOC(=O)N1C(=O)[C@@]2(c3cc(C#CCC(C(=O)OC)C(=O)OC)ccc31)[C@H](C(=O)Nc1nc3ccccc3s1)[C@H]1C(=O)O[C@H](c3ccccc3)[C@H](c3ccccc3)N1[C@@H]2c1ccc(O)cc1`, the composite z-score in assay [1] is 0.224 (inactive); in the assay with XIP peptide (Xip251-270), 0.599. In addition, the z-score in assay [2] is -1.52; in assay [3], -1.93 (inactive); in assay [4] it was 0.119 (inactive); in assay [5], 0.359 (inactive).
Consider `O=C1N(CCS(=O)(=O)c2ccccc2)c2ccccc2C[C@]12N=C(c1ccc(OCCCO)cc1)O[C@@H]2c1ccccc1`, for which the composite z-score in assay [1] is 0.412 (inactive); in the assay with XIP peptide (Xip251-270), 0.811. Also, the z-score in assay [2] is -2.3; in assay [3], -4.51 (inactive); in assay [4], -0.36 (inactive); in assay [5], -0.357 (inactive).
As to `CCOC(=O)C[C@H]1[C@H](OC(=O)c2cc3ccccc3oc2=O)[C@@H](NC(=O)CC(C)C)c2cc(OCCCO)ccc2N1C(=O)Cc1ccc(OC)cc1`, the composite z-score is 0.101 (inactive) in assay [1] and 0.686 with XIP peptide (Xip251-270). For the same compound, the z-score in assay [2] was -2.45; in assay [3], -4.83 (inactive); in assay [4], 0.372 (inactive); in assay [5], -0.268 (inactive).
